Assay results as given in PMC7862700, “An all-to-all approach to the identification of sequence-specific readers for epigenetic DNA modifications on cytosine”.

Legend:
Test in all cases: DAPPL (digital affinity profiling via proximity ligation, sequencing); 10 mM Tris-HCl pH 7.5, 50 mM NaCl, 1 mM DTT, 4% glycerol, room temperature, 30 min; GST-TFs on glutathione beads, 16-mer random dsDNA library, 0.1% formaldehyde crosslink after washing; high values mean tight binding
Details in all cases: protein: recombinant; tags: N-terminal GST; dsDNA, one strand shown
[1] = biological target: T1, FLI1 (Homo sapiens, UniProt Q01543 1-452)
T1 sequence: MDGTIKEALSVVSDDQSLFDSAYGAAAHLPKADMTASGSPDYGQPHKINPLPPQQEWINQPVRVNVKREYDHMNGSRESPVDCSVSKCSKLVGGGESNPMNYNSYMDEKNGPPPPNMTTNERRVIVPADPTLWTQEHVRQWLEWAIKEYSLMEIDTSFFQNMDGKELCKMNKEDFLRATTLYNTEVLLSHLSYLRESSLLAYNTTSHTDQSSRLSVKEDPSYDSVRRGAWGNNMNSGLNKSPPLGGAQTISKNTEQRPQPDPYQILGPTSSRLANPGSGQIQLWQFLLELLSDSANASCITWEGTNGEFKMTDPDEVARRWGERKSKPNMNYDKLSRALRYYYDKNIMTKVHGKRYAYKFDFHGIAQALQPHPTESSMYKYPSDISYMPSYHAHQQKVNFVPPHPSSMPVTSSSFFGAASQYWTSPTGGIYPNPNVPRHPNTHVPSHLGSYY
Outline: (§1)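 Binding signal is defined as a hexamer's read frequency for one factor over its frequency for the tag-only sample. To obtain reads, GST-fused human transcription factors were expressed in yeast, captured on glutathione beads, barcoded with DNA and pooled with that sample. Pools met 200 nmole of a 16-mer random double-stranded DNA library in Tris/NaCl/DTT/glycerol buffer for 30 min at room temperature before washing, 0.1% formaldehyde crosslinking, proximity ligation (BsaI/T4 ligase, 1 h, 37 °C), PCR and Illumina NextSeq500 sequencing.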

[2] = biological target: T2, ELK1 (Homo sapiens, UniProt P19419 1-428)
T2 sequence: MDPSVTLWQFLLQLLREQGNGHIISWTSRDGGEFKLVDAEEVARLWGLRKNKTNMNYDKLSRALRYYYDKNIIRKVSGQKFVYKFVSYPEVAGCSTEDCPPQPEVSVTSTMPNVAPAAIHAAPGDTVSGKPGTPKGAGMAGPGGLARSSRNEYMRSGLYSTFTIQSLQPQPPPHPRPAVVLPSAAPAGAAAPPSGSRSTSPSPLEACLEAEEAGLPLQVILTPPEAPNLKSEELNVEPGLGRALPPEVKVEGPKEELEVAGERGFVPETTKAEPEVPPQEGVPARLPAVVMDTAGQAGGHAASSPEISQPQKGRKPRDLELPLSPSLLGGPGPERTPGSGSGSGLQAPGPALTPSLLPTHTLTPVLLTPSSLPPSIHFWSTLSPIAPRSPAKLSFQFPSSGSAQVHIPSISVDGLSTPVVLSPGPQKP
Outline: as §1

[3] = biological target: T3, GABPA (Homo sapiens, UniProt Q06546 1-454)
T3 sequence: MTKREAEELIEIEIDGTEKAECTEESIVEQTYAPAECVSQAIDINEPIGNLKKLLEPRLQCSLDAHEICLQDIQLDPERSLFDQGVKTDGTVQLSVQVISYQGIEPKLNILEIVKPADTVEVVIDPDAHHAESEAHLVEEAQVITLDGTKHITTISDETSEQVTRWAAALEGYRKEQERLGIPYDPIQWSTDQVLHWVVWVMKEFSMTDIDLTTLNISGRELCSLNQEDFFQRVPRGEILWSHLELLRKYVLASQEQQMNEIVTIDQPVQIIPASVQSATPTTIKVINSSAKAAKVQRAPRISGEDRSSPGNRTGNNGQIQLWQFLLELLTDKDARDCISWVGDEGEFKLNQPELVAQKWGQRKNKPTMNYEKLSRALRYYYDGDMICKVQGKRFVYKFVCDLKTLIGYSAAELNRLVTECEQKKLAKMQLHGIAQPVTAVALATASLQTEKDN
Outline: as §1

[4] = biological target: T4, ERG (Homo sapiens, UniProt P11308 1-479)
T4 sequence: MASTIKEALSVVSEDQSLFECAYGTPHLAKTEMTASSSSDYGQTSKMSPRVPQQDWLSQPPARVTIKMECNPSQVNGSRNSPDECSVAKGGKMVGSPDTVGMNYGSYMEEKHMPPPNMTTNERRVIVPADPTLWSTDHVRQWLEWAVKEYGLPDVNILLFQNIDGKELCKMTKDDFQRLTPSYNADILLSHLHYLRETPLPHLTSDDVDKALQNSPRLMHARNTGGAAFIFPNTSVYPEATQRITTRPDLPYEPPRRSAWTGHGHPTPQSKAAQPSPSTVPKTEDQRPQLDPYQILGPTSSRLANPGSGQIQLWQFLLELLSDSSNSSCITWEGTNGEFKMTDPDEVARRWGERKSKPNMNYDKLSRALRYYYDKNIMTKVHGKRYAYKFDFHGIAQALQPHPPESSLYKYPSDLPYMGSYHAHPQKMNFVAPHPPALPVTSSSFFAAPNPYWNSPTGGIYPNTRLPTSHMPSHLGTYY
Outline: as §1

[5] = biological target: T5, EHF (Homo sapiens, UniProt Q9NZC4 1-300)
T5 sequence: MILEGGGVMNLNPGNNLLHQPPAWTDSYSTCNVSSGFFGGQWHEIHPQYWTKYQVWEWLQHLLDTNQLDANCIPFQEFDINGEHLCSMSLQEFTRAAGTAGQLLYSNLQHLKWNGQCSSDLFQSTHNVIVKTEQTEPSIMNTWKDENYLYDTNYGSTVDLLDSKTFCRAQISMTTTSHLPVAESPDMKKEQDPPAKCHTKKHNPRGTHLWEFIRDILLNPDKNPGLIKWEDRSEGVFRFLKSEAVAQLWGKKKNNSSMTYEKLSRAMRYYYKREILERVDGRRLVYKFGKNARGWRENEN
Outline: as §1

[6] = biological target: SPI1 (Homo sapiens, UniProt P17947 1-270)
Outline: as §1

[7] = biological target: SPIB (Homo sapiens, UniProt Q01892 1-262)
Outline: as §1

[8] = biological target: T6, ELK3 (Homo sapiens, UniProt P41970 1-407)
T6 sequence: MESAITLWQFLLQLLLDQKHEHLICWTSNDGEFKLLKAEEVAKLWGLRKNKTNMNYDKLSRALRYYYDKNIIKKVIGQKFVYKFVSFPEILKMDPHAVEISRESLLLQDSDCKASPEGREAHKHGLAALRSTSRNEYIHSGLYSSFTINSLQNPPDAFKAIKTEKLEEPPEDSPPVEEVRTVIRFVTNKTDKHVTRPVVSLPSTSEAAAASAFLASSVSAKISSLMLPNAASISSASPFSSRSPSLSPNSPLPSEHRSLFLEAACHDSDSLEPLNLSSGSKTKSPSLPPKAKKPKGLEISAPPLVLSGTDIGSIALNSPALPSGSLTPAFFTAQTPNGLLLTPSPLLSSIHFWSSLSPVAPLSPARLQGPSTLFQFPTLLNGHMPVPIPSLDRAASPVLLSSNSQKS
Outline: as §1

[9] = biological target: ETV5 (Homo sapiens, UniProt P41161 1-510)
Outline: as §1

[10] = biological target: T7, SPIC (Homo sapiens, UniProt Q8N5J4 1-248)
T7 sequence: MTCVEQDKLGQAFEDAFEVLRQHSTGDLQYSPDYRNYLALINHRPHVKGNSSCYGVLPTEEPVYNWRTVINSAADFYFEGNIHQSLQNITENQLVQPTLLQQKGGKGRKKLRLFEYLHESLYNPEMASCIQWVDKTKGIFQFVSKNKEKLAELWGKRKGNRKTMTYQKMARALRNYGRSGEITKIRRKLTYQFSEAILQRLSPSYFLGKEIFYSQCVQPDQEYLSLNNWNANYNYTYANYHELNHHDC
Outline: as §1

[11] = biological target: ELF4 (Homo sapiens, UniProt Q99607 1-663)
Outline: as §1

[12] = biological target: ETV1 (Homo sapiens, UniProt P50549 1-477)
Outline: as §1

[13] = biological target: T8, ERF (Homo sapiens, UniProt P50548 1-548)
T8 sequence: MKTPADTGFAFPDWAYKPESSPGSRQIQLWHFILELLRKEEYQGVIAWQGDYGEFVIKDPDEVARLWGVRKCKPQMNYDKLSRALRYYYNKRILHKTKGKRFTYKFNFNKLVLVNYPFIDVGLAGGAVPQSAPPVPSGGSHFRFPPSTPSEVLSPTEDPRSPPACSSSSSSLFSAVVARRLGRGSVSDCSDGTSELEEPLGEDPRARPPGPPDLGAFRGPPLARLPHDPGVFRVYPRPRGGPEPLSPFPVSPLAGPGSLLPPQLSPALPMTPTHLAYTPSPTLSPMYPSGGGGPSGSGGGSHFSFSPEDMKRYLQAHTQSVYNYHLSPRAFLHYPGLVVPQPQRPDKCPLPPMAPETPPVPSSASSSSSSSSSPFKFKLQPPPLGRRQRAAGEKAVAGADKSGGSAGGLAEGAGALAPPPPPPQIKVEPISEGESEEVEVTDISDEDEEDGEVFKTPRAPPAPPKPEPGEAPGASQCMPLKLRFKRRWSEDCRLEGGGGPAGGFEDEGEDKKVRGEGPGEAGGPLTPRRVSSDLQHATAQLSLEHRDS
Outline: as §1

[14] = biological target: T9, ETV3L (Homo sapiens, UniProt Q6ZN32 1-361)
T9 sequence: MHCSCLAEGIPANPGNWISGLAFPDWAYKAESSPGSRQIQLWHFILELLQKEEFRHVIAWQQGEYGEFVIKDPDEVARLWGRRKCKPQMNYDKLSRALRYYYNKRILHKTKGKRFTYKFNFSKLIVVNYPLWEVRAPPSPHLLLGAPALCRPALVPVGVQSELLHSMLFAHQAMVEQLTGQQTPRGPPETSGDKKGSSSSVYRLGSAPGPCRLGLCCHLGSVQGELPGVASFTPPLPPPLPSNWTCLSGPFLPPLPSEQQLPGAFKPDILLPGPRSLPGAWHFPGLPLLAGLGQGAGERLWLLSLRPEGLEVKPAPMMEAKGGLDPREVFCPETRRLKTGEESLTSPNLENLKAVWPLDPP
Outline: as §1

[15] = biological target: T10, SPDEF (Homo sapiens, UniProt O95238 1-335)
T10 sequence: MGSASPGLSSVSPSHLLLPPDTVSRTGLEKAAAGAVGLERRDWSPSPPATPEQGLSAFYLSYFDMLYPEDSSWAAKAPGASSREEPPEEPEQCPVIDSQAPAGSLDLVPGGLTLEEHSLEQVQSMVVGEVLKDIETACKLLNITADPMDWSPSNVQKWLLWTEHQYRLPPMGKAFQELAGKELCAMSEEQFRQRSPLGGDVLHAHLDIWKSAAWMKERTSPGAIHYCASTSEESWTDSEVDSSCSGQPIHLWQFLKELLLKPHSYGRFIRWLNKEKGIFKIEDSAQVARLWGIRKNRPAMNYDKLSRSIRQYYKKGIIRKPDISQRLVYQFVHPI
Outline: as §1

[16] = biological target: T11, ETV3 (Homo sapiens, UniProt P41162-2 1-143)
T11 sequence: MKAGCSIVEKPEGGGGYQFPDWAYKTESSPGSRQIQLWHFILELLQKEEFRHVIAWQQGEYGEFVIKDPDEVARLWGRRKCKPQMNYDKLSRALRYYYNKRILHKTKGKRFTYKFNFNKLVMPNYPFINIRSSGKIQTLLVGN
Outline: as §1

[17] = biological target: ETV6 (Homo sapiens, UniProt P41212 1-452)
Outline: as §1

[18] = biological target: T12, FEV (Homo sapiens, UniProt Q99581 1-238)
T12 sequence: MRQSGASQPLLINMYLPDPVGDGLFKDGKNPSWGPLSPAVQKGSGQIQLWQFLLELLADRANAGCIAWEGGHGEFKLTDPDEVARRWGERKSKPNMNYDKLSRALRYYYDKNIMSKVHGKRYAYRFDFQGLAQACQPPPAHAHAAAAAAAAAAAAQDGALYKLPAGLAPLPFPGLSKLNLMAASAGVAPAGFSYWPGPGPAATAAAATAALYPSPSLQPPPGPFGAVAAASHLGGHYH
Outline: as §1

[19] = biological target: ELF1 (Homo sapiens, UniProt P32519 1-619)
Outline: as §1

Chain of ETV5 (P41161 whole entry): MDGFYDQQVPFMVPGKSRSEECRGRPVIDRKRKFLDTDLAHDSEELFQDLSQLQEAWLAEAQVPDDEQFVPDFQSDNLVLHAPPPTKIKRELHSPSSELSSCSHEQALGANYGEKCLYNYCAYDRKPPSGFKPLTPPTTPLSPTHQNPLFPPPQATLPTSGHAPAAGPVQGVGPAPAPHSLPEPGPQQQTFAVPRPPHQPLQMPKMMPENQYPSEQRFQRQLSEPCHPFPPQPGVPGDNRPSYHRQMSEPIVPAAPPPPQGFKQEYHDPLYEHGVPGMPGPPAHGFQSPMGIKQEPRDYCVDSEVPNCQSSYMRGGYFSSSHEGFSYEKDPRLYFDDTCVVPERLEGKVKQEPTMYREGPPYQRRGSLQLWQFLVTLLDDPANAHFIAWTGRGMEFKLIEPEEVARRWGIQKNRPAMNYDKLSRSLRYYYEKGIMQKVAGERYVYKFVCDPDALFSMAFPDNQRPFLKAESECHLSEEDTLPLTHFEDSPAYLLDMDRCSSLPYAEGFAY
Chain of ELF4 (Q99607 whole entry): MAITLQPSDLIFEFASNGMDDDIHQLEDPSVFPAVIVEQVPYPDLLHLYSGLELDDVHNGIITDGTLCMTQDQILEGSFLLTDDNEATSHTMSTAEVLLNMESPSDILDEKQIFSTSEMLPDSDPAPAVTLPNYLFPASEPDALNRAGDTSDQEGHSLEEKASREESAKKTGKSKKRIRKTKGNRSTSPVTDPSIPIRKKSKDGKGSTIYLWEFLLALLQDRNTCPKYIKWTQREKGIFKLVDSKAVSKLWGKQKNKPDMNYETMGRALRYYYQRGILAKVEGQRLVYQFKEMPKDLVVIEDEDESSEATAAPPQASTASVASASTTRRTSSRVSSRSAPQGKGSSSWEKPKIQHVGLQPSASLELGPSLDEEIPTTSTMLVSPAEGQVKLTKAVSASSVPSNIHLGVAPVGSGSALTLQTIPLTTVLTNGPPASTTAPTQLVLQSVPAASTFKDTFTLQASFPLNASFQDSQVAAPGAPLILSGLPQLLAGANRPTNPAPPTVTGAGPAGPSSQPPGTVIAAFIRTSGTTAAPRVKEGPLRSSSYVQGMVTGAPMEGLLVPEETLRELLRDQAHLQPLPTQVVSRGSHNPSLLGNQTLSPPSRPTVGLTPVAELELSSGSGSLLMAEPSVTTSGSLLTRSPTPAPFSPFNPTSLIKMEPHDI
Chain of ETV6 (P41212 whole entry): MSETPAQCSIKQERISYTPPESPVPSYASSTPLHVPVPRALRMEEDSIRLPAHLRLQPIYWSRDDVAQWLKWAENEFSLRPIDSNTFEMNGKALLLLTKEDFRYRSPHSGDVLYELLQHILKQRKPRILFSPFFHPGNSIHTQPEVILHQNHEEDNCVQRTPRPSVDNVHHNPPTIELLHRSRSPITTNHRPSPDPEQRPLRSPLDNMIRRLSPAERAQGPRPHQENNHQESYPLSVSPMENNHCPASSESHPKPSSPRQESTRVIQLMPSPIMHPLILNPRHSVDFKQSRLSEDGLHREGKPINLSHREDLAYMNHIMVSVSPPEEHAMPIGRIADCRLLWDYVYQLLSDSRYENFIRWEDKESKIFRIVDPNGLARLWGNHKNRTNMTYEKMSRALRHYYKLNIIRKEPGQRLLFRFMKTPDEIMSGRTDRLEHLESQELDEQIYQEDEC
Chain of SPIB (Q01892 whole entry): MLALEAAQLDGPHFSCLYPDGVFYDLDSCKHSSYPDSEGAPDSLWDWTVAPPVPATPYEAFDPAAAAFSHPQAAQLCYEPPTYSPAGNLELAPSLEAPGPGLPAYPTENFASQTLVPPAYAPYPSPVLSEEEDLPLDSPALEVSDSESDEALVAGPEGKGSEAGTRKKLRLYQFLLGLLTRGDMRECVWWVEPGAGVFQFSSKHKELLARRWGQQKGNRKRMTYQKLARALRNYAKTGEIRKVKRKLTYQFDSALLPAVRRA
Chain of ETV1 (P50549 whole entry): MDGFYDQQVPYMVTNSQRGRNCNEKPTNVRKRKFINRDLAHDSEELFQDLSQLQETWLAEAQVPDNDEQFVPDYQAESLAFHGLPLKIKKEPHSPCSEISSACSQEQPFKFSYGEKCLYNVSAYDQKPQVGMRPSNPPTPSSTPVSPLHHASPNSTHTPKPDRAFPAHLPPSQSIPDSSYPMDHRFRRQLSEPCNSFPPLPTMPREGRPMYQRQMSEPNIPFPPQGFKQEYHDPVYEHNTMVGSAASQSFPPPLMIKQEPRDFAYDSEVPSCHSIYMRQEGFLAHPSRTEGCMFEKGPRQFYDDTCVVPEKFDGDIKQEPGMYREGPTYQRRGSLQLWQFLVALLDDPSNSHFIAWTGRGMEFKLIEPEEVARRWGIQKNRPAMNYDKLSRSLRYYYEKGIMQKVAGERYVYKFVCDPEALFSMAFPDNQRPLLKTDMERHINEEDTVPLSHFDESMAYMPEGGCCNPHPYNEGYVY
Chain of ELF1 (P32519 whole entry): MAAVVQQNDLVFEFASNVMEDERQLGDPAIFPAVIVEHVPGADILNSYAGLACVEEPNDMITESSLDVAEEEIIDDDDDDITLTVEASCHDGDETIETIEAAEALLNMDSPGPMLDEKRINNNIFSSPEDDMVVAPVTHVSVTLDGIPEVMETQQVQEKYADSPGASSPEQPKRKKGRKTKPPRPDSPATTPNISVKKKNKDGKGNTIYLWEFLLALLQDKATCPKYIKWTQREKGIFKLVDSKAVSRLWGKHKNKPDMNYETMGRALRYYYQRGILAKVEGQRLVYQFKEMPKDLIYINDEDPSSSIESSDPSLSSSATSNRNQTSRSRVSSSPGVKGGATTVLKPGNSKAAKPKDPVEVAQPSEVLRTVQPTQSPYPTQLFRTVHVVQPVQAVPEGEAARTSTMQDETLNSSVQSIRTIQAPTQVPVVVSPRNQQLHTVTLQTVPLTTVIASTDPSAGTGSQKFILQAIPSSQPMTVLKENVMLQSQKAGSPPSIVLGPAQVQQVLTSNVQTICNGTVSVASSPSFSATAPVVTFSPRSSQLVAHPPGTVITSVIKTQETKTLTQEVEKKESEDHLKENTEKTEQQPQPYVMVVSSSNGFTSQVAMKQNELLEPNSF

Sequence	binding signal [1]	binding signal [2]	binding signal [3]	binding signal [4]	binding signal [5]	binding signal [6]	binding signal [7]	binding signal [8]	binding signal [9]	binding signal [10]	binding signal [11]	binding signal [12]	binding signal [13]	binding signal [14]	binding signal [15]	binding signal [16]	binding signal [17]	binding signal [18]	binding signal [19]
ATAAGG	1.07 fold enrichment (6-mer frequency, TF over GST control)	1.01 fold enrichment (6-mer frequency, TF over GST control)	1.02 fold enrichment (6-mer frequency, TF over GST control)	1.07 fold enrichment (6-mer frequency, TF over GST control)	1.05 fold enrichment (6-mer frequency, TF over GST control)	1.05 fold enrichment (6-mer frequency, TF over GST control)	1.01 fold enrichment (6-mer frequency, TF over GST control)	1.19 fold enrichment (6-mer frequency, TF over GST control)	1.04 fold enrichment (6-mer frequency, TF over GST control)	1.12 fold enrichment (6-mer frequency, TF over GST control)	1.06 fold enrichment (6-mer frequency, TF over GST control)	1.03 fold enrichment (6-mer frequency, TF over GST control)	1.05 fold enrichment (6-mer frequency, TF over GST control)	1.01 fold enrichment (6-mer frequency, TF over GST control)	1.05 fold enrichment (6-mer frequency, TF over GST control)	1.05 fold enrichment (6-mer frequency, TF over GST control)	1.07 fold enrichment (6-mer frequency, TF over GST control)	–	–
AGCTGT	1.04 fold enrichment (6-mer frequency, TF over GST control)	–	1.05 fold enrichment (6-mer frequency, TF over GST control)	1.01 fold enrichment (6-mer frequency, TF over GST control)	–	–	1.06 fold enrichment (6-mer frequency, TF over GST control)	–	1.02 fold enrichment (6-mer frequency, TF over GST control)	1.15 fold enrichment (6-mer frequency, TF over GST control)	1.02 fold enrichment (6-mer frequency, TF over GST control)	–	–	–	–	1.07 fold enrichment (6-mer frequency, TF over GST control)	–	1.04 fold enrichment (6-mer frequency, TF over GST control)	–
CCCCGT	1.05 fold enrichment (6-mer frequency, TF over GST control)	1.08 fold enrichment (6-mer frequency, TF over GST control)	1.02 fold enrichment (6-mer frequency, TF over GST control)	1.1 fold enrichment (6-mer frequency, TF over GST control)	1.13 fold enrichment (6-mer frequency, TF over GST control)	1.1 fold enrichment (6-mer frequency, TF over GST control)	–	1.09 fold enrichment (6-mer frequency, TF over GST control)	1.03 fold enrichment (6-mer frequency, TF over GST control)	1.05 fold enrichment (6-mer frequency, TF over GST control)	1.07 fold enrichment (6-mer frequency, TF over GST control)	1 fold enrichment (6-mer frequency, TF over GST control)	1.13 fold enrichment (6-mer frequency, TF over GST control)	–	1 fold enrichment (6-mer frequency, TF over GST control)	1.06 fold enrichment (6-mer frequency, TF over GST control)	1.08 fold enrichment (6-mer frequency, TF over GST control)	1.01 fold enrichment (6-mer frequency, TF over GST control)	1.06 fold enrichment (6-mer frequency, TF over GST control)
